Assay results taken from PubChem BioAssay AID624255 (Broad Institute, 2012).
Screen size: about 77,000 compounds; about 4,600 (6%) were called active. Not shown: some 1% with an inconclusive outcome. This excerpt belongs to a sample that is enriched for actives. Unmarked numbers belong to inactive results.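 The calls were made as follows: active = mean inhibition above about 93%, with at least 55% of replicates each passing it (limit read from the data, passing the limit was not always enough); inconclusive = only one of those two conditions holds; inactive = neither condition holds.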

Assay: growth inhibition of T. cruzi in host fibroblasts – cell-based, beta-gal Tulahuen parasites, NIH3T3 host, luminescence, primary screen (AID 624255)
Conditions: T. cruzi beta-gal in NIH3T3, GalScreen luminescence, 90 h; at 8.34 µM; stronger effect = higher value

Row | Compound | inhibition
1 | O=C(Nc1cccc(F)c1)N[C@@H]1CC[C@@H](CCn2cc(Cc3ccccc3)nn2)O[C@@H]1CO | 42.3%
2 | CCNC(=O)Nc1ccc2c(c1)C(=O)N(C)[C@@H]1CC[C@H](CC(=O)NC3CCCCC3)O[C@H]1CO2 | 36%
3 | CC(C)NC(=O)Nc1ccc2c(c1)C(=O)N([C@@H](C)CO)C[C@@H](C)[C@@H](CN(C)C(=O)Nc1ccc(C(F)(F)F)cc1)OCCCC[C@H](C)O2 | 45.6%
4 | O=C(C[C@H]1CC[C@H]2[C@@H](COC[C@H](O)CN2Cc2ccncc2)O1)NCC1CC1 | 8.17%
5 | OC[C@@H]1[C@H](c2ccc(C3=CCCC3)cc2)[C@H]2CN(Cc3ccncc3)CCCCN12 | 75.8%
6 | O=S(=O)(c1ccc(F)cc1)N1CCCCN2[C@H](C1)[C@H](c1ccc(C3=CCCCC3)cc1)[C@@H]2CO | 99.1% (active)
7 | O=C(C[C@H]1C=C[C@H](NC(=O)C2CCOCC2)[C@@H](CO)O1)NCC1CC1 | -20.7%
8 | C[C@H]1CN([C@@H](C)CO)C(=O)Cc2cc(NC(=O)Cc3cn(C)c4ccccc34)ccc2O[C@@H]1CN(C)Cc1ccc(C(F)(F)F)cc1 | 103% (active)
9 | O=C(Nc1ccc(Cl)cc1)N[C@@H]1CC[C@@H](CCNC(=O)c2ccccc2F)O[C@H]1CO | 169% (active)
10 | O=C(C1CCC1)N1C[C@H]2[C@@H](c3ccccc31)[C@@H](CO)N2C(=O)c1ccccc1F | 5.17%
11 | O=C(C[C@@H]1C[C@@H]2c3cc(NC(=O)Nc4ccc(C(F)(F)F)cc4)ccc3O[C@@H]2[C@@H](CO)O1)NCCc1ccccc1 | 93.5%
12 | C[C@@H]1CN([C@@H](C)CO)C(=O)c2cc(-c3cncnc3)cnc2O[C@@H]1CN(C)C(=O)c1ccccc1F | 92.3%
13 | CCCN(C)C[C@H]1OCCCC[C@@H](C)Oc2ccc(NC(=O)CCC(F)(F)F)cc2C(=O)N([C@H](C)CO)C[C@H]1C | 67.3%
14 | COc1ccc(CN(C)C[C@H]2Oc3ccc(NS(=O)(=O)c4ccc(C)cc4)cc3C(=O)N([C@@H](C)CO)C[C@H]2C)cc1 | 37.9%
15 | O=C(C[C@H]1CC[C@H]2[C@@H](COC[C@@H](O)CN2Cc2cccc(C(F)(F)F)c2)O1)NCc1ccncc1 | 73.9%
16 | COc1cccc(S(=O)(=O)Nc2ccc3c(c2)[C@@H]2C[C@@H](CC(=O)NCc4ccc(Cl)cc4)O[C@H](CO)[C@@H]2O3)c1 | 32.2%
17 | Cc1ccccc1S(=O)(=O)N[C@H]1CC[C@@H](CCn2cc(Cc3ccccc3)nn2)O[C@H]1CO | -21.8%
18 | C[C@@H]1CCCCO[C@H](CN(C)CC2CC2)[C@@H](C)CN([C@H](C)CO)C(=O)c2cc(NC(=O)Nc3ccc(F)cc3)ccc2O1 | 18.3%
19 | Cc1ccc(S(=O)(=O)N(C)C[C@@H]2OCc3ccccc3-c3c(n(C)c4ccccc34)C(=O)N([C@@H](C)CO)C[C@@H]2C)cc1 | 60.7%
20 | COc1ccc(CN(C)C[C@H]2Oc3ccc(NS(=O)(=O)c4ccc(Cl)cc4)cc3CC(=O)N([C@@H](C)CO)C[C@H]2C)cc1 | 96.7% (active)

Row | Compound | inhibition
21 | O=C(C[C@@H]1C[C@H]2c3cc(NS(=O)(=O)c4ccc(F)cc4)ccc3O[C@H]2[C@H](CO)O1)NC1CCCC1 | -34%
22 | Cc1ccc(S(=O)(=O)Nc2ccc3c(c2)C(=O)N(C)[C@H]2CC[C@H](CC(=O)O)O[C@H]2CO3)cc1 | 22.9%
23 | Cc1ccc(S(=O)(=O)N(C)C[C@@H]2OCCCC[C@H](C)Oc3ccc(NS(=O)(=O)c4cn(C)cn4)cc3C(=O)N([C@H](C)CO)C[C@@H]2C)cc1 | 39.1%
24 | COc1ccc(S(=O)(=O)Nc2ccc3c(c2)C(=O)N(C)C[C@@H](OC)[C@H](C)CN(C(=O)NC(C)C)[C@H](C)CO3)cc1 | -70.7%
25 | O=C(c1ccccc1F)N1C[C@H]2[C@@H](c3ccccc31)[C@@H](CO)N2C(=O)c1ccc(F)cc1 | 103% (active)
26 | CN1c2ccc(-c3ccc(F)cc3)cc2[C@@H]2[C@@H](CCN2S(=O)(=O)c2ccc(F)cc2)[C@@H]1CO | 90.2%
27 | CN1C(=O)c2cc(NS(=O)(=O)c3ccc(F)cc3)ccc2OC[C@@H]2O[C@@H](CC(=O)O)CC[C@H]21 | 20.4%
28 | CNC[C@H]1OCCCC[C@@H](C)Oc2ccc(NC(=O)Nc3ccc(C(F)(F)F)cc3)cc2C(=O)N([C@H](C)CO)C[C@H]1C | 69.3%
29 | CNC(=O)C[C@@H]1CC[C@@H]2[C@H](COc3ccc(NC(=O)Nc4ccccc4)cc3C(=O)N2C)O1 | 7.48%
30 | COc1ccc(NC(=O)N(C)C[C@@H]2OCCCC[C@@H](C)Oc3ccc(NC(=O)C4CCCCC4)cc3C(=O)N([C@@H](C)CO)C[C@@H]2C)cc1 | 36.5%
31 | C[C@@H]1CN([C@H](C)CO)S(=O)(=O)c2ccc(C#CCN(C)C)cc2O[C@@H]1CN(C)C(=O)CN(C)C | -40.2%
32 | COc1cccc(C#Cc2cnc3c(c2)C(=O)N([C@@H](C)CO)C[C@H](C)[C@@H](CN(C)C(=O)C2CCC2)O3)c1 | 84.3%
33 | C[C@H]1CCCCO[C@@H](CN(C)C(=O)Cc2ccccc2)[C@@H](C)CN([C@@H](C)CO)C(=O)c2cc(NC(=O)c3ccccc3)ccc2O1 | 33.7%
34 | CCCC#Cc1cnc2c(c1)C(=O)N([C@H](C)CO)C[C@H](C)[C@@H](CN(C)Cc1ccccc1)O2 | 18.3%
35 | C[C@H](CO)N1C[C@H](C)[C@H](CN(C)C(=O)C2CCCCC2)Oc2ncc(C#Cc3cccc(F)c3)cc2C1=O | 120% (active)
36 | COc1ccc(-c2ccc3c(c2)O[C@@H](CN(C)CC2CCOCC2)[C@@H](C)CN([C@@H](C)CO)S3(=O)=O)cc1 | 40.6%
37 | C[C@@H]1CN([C@@H](C)CO)S(=O)(=O)c2ccc(C#CCN(C)C)cc2O[C@@H]1CN(C)C(=O)CC1CC1 | 27.9%
38 | C/C=C/c1ccc([C@H]2[C@@H](CO)N(C(C)=O)[C@H]2CNC(=O)c2ccncc2)cc1 | 72.7%
39 | C[C@H]1CN([C@@H](C)CO)C(=O)c2cc(C#Cc3ccc(F)cc3)cnc2O[C@@H]1CN(C)C(=O)Nc1ccc(F)cc1 | 25%
40 | CCC(=O)N(C)C[C@@H]1Oc2cc(C#CCN(C)C)ccc2S(=O)(=O)N([C@H](C)CO)C[C@H]1C | 101% (active)

Row | Compound | inhibition
41 | C[C@@H]1CN([C@@H](C)CO)C(=O)c2cc(-c3ccc(C#N)cc3)cnc2O[C@H]1CN(C)C(=O)CN(C)C | 30.7%
42 | O=C(c1cccc(F)c1)N1CC[C@@H]2[C@@H](CO)Nc3ccc(C#Cc4cccc(F)c4)cc3[C@@H]21 | 110% (active)
43 | CCCC#Cc1ccc([C@H]2[C@@H](CO)N(C(=O)C3CC3)[C@H]2C#N)cc1 | 74.3%
44 | COc1ccc(S(=O)(=O)Nc2ccc3c(c2)C(=O)N([C@@H](C)CO)C[C@H](C)[C@H](CN(C)Cc2ccc(C(F)(F)F)cc2)OCCCC[C@@H](C)O3)cc1 | 63.1%
45 | O=C(c1ccncc1)N1CCCCN2[C@H](CO)[C@H](c3ccc(-c4ccccc4)cc3)[C@H]2C1 | 103% (active)
46 | CO[C@@H]1CN(C)C(=O)c2cc(NC(=O)C3CCC3)ccc2OC[C@H](C)N(Cc2nccs2)C[C@H]1C | -2.54%
47 | CO[C@@H]1CN(C)C(=O)c2cc(NC(=O)C3CC3)ccc2OC[C@@H](C)N(C(=O)NC(C)C)C[C@@H]1C | 72%
48 | C[C@@H]1CN([C@@H](C)CO)S(=O)(=O)c2ccc(C#Cc3ccc(F)cc3)cc2O[C@@H]1CN(C)CC1CC1 | 11.3%
49 | C[C@H]1CN([C@@H](C)CO)C(=O)c2cc(C#CC(C)(C)O)cnc2O[C@H]1CN(C)C(=O)CC1CC1 | -14.6%
50 | CN(C)C(=O)c1cccc(-c2ccc3c(c2)[C@H]2[C@H](CCN2C(=O)Cc2ccccc2)[C@H](CO)N3)c1 | 80.1%
51 | OC[C@@H]1[C@H](c2ccc(C#CC3(O)CCCC3)cc2)[C@H]2CN(Cc3cncnc3)CCCCN12 | 101% (active)
52 | C[C@@H]1CN([C@H](C)CO)C(=O)c2cc(-c3ccc(C#N)cc3)cnc2O[C@@H]1CN(C)C(=O)Nc1ccccc1 | 33.2%
53 | COc1ccc(NC(=O)Nc2ccc3c(c2)C(=O)N([C@H](C)CO)C[C@@H](C)[C@@H](CN(C)C(=O)NC(C)C)OCCCC[C@H](C)O3)cc1 | 38.7%
54 | CCC(=O)Nc1ccc2c(c1)C(=O)N(C)[C@H]1CC[C@H](CC(=O)NC3Cc4ccccc4C3)O[C@H]1CO2 | 37.2%
55 | CCCC#Cc1ccc2c(c1)O[C@@H](CN(C)C(=O)CC)[C@@H](C)CN([C@H](C)CO)S2(=O)=O | 67%
56 | CC(=O)N(C)C[C@@H]1Oc2cc(-c3cccc(F)c3)ccc2S(=O)(=O)N([C@H](C)CO)C[C@H]1C | 31.3%
57 | O=C(NCc1ccccn1)[C@@H]1[C@@H](CO)[C@@H]2Cn3c(ccc(/C=C/c4ccccc4)c3=O)[C@H]1N2CC1CC1 | 110% (active)
58 | CCC(=O)N1CC[C@@H]2[C@@H](CO)N(C)c3ccc(-c4cccc(OC)c4)cc3[C@@H]21 | 104% (active)
